# Assay outcomes (PubChem BioAssay)
# aSyn 5UTR act: Activators working through SNCA 5'UTR binding (MLPCN). alpha-synuclein 5'UTR reporter, activators screen. activity score, % (tested at 7.5 µM), hits read low. 300,000 tested, 7.1% active; in the data active means activity score below about -60%
# Numbers without * were called inactive. Not all results are given here.
SMILES,aSyn 5UTR act
C#CC(=O)N(c1cccc(OC)c1)C(C(=O)NC1CCCC1)c1cccs1 (configuration not stated),92
Cc1ccccc1Oc1cc(NC(=O)Cn2cnc([N+](=O)[O-])c2)cc([N+](=O)[O-])c1,-91*
Cc1ccc(NC(=O)c2ccc(OC(F)(F)F)cc2)cc1S(=O)(=O)N(C)C,-76*
O=C(CSc1nnc(-c2ccc(O)cc2)o1)Nc1ccc2c(c1)OCCO2,-83*
O=C(Cn1cnc2ccccc2c1=O)c1ccc(OC(F)F)cc1,-73*
O=C(Nc1cc(-c2nc3ccccc3s2)ccc1Cl)c1ccc2c(c1)OCO2,-70*
O=C(Nc1nc2cc3c(cc2s1)OCCO3)c1ccco1,66
CC(Oc1c(Cl)cccc1Cl)C1=NCCN1 (configuration not stated),-80*
COC(=O)c1cc(-c2c(C)nn(-c3ccccc3)c2C)n[nH]1,-87*
Cn1cccc1-c1nc2ccc(NC(=O)c3cccs3)cc2[nH]1,-115*
O=C(Nc1ccccc1)Nc1ccc2ocnc2c1,-117*
Cc1cccc(-c2noc(Cc3ccccc3)n2)c1,-169*
CC(=O)c1c(C)[nH]c(C(=O)NCCc2ccccc2)c1C,-102*
Cc1ccccc1-c1nnc(SCc2ccc(F)cc2)o1,-126*
N/C(=N\OC(=O)CC1CCCCC1)c1cccc(Br)c1,-84*
Cc1occc1C(=O)NCCc1ccc(Cl)cc1,-125*
COc1ccc(C)cc1NC(=O)Nc1ccc(C(=O)N2CCCC2)cc1,-64*
COc1ccc(C(=O)NN/C(=N/S(=O)(=O)c2ccc(C)cc2)c2ccccc2)cc1,-81*
CCc1cc(CNC(=O)c2cc(COc3ccc(C)nc3)on2)on1,-73*
COc1cc(O)c2c(=O)c(-c3ccc(O[C@@H]4O[C@H](CO)[C@@H](O)[C@H](O)[C@H]4O)cc3)coc2c1,-155*
CC/C(=N\NC(=O)c1ccoc1C)c1ccc(C)o1,-155*
CC(C)COc1ccc(C(=O)Nc2ccc(NC(=O)c3ccco3)c(Cl)c2)cc1,-149*
COc1ccc(C2C=C(c3ccccc3)Nc3nnnn32)cc1 (configuration not stated),-168*
O=C(NCc1ccccc1)c1cccc(COc2cc(Cl)ccc2Cl)c1,-143*
CCN(CC)c1ccc(/C=N/NC(=S)NCc2ccc(OC)cc2)cc1,-76*
SMILES,aSyn 5UTR act
CCN(CC)CCCNC(=O)c1ccc2c3n(nc2c1)-c1ccc(Cl)cc1CO3,-246*
Cc1cccc(NC(=O)CCCc2ccccc2)c1,-172*
COc1cccc(NC(=O)NCCC2=CCCCC2)c1,-183*
O=C(Oc1ccc(-c2ccccc2)cc1)N1CCOCC1,-104*
CC(C)OC(=O)/C(=C\c1ccc2c(c1)c1ccccc1n2C)NC(=O)c1ccccc1,-113*
Cn1cc(Br)c(C(=O)Nc2sc3c(c2C(N)=O)CCC3)n1,-95*
O=C(Nc1ccc(Cl)cn1)C1COc2ccccc2O1 (configuration not stated),-137*
CN(C)C=Nc1ccc2nn(-c3ccccc3)nc2c1,-211*
COc1cc(O)cc(O)c1C(=O)/C=C/c1ccccc1,-140*
Cc1ccc(Nc2nc(N)nc(CSc3nccn3C)n2)c(C)c1,-101*
CCc1ccc(-c2cc3c(=O)n(CC(=O)NCc4ccccc4F)ncn3n2)cc1,-70*
CC(=O)c1cccc(NC(=O)C(=O)Nc2cccc3ccccc23)c1,-195*
O=[N+]([O-])c1cc([N+](=O)[O-])c2cc3ccccc3nc2c1,-176*
CC1CCCCN1CCNC(=O)c1ccc2c(=O)n(CCc3ccccc3)c(=O)[nH]c2c1 (configuration not stated),-79*
C/C(=N\Nc1cccc([N+](=O)[O-])c1)c1ccccc1O,-166*
c1ccc(-c2csc(Nc3ccccn3)n2)cc1,-107*
Fc1ccccc1-c1nc(-c2ccccc2)no1,-97*
COc1cccc(-c2cc3nc(-c4ccccc4)cc(=O)n3[nH]2)c1,-167*
O=S(=O)(/C=C/c1ccccc1)Oc1ccccc1,-80*
Nc1ccccc1C#Cc1ccccc1,-162*
O=C(CCCOc1ccccc1)N1CCCc2ccccc21,-73*
COc1ccc(/C=C/C(=O)c2ccc([N+](=O)[O-])o2)cc1OC,61
Oc1ccccc1/C=N/NC(=S)NC1CC2CCC1C2 (configuration not stated),-83*
COc1cc2c(cc1NC(=O)c1ccc3c(c1)OCO3)oc1ccccc12,-285*
N#C/C(=C\c1ccc(OCc2ccc(Br)cc2)cc1)C(=O)Nc1cccc(C(=O)O)c1,-76*
SMILES,aSyn 5UTR act
Cc1cc(NC(=O)c2ccco2)ncc1NC(=O)Cc1ccccc1,-119*
COc1ccc(-c2cc3ncnc(Cl)c3s2)cc1,-69*
O=C(Nc1ccc(Cl)cc1)c1csc(Cc2ccccc2)n1,-72*
CC(=O)c1sc(NCc2ccc(C)cc2)nc1C,-168*
Cc1ccc(S(=O)(=O)c2cc3c(=O)n4ccccc4nc3n(CCc3ccccc3)c2=N)cc1,-231*
Cc1ccc(SCc2cn3ccccc3n2)cc1,-97*
O=C(Nc1ccccc1)Nc1nnc(-c2ccccc2)s1,-162*
O=C(Nc1ccccn1)C1COc2ccccc2O1 (configuration not stated),-177*
CC(C)(C)C(=O)NC(=S)Nc1sc2c(c1C(N)=O)CCC2,-88*
CCOC(=O)Cc1csc(NC(=O)/C=C/c2ccccc2Cl)n1,-136*
O=C(Nc1ccc2nc3n(c(=O)c2c1)CCCC3)c1cccc([N+](=O)[O-])c1,-103*
CCOc1ccc(CNC(=O)Nc2ccccc2)cc1,-103*
O=C(Cc1ccccc1)c1nc2ccccc2s1,-216*
